Shown are actives, neighbours in structure and some others; about 12% of the full set was active somewhere.
Sfp inh = qHTS Assay for Inhibitors of Bacillus subtilis Sfp phosphopantetheinyl transferase (PPTase) | 4'-phosphopantetheinyl transferase ffp (Bacillus subtilis), Q9F4F7 | Biochemical Sfp PPTase activity, qHTS | Potency, µM, inactives show largest response in the series, negative = inhibition, actives largely listed as inhibitors | 310,000 compounds, 3.5% hits | AID 1490, 2009;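 note: the enzyme is Sfp with the accession as filed and its product quenches rhodamine fluorescence; 0% = enzyme reaction without inhibitor and -100% = no enzyme wells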
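Buffer: 50 mM Hepes-Na pH 7.6, 10 mM MgCl2, 0.01% Nonidet P-40, 0.01% BSA. Enzyme 15 nM, pre-exposed to compound 15 min; substrates then added and fluorescence change tracked over 30 min.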
PLK1 PBD inh = qHTS for Inhibitors of PLK1-PDB (polo-like kinase 1 - polo-box domain): Primary Screen; Serine/threonine-protein kinase PLK1 (Homo sapiens), P53350; Plk1 PBD binding of FITC phosphopeptide, fluorescence polarization; Potency, µM, inactives show max response, negative = inhibition, usual class: inhibitors; 360,000 compounds, 2.8% hits; note: series mostly up to about 57 µM; % is set by controls: 0 for no effect and ±100 for the full control effect; nearly all actives have a fitted effect of over 65% in size
Target sequence (P53350 whole entry, looked up, the tested form may be a part): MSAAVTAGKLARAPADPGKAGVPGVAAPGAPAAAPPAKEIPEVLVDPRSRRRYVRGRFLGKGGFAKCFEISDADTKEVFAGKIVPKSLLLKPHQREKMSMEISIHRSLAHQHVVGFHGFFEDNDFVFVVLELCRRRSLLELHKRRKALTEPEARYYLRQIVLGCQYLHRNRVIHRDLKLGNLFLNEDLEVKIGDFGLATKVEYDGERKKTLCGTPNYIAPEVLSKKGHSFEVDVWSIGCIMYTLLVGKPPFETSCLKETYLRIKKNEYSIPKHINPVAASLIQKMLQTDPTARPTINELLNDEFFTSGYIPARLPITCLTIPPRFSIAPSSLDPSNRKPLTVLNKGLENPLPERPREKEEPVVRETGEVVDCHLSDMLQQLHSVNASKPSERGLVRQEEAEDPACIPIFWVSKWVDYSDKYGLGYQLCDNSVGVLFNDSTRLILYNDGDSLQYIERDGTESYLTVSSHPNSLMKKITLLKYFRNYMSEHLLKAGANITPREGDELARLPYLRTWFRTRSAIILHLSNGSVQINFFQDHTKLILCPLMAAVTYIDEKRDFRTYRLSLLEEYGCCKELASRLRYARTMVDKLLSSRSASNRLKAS
G9a inh = qHTS Assay for Inhibitors of Histone Lysine Methyltransferase G9a; Histone-lysine N-methyltransferase EHMT2 (Homo sapiens), Q96KQ7; G9a H3K9 monomethylation, AlphaScreen, 2 h; Potency, µM (top dose mostly 102 µM), without a hit: top-dose activity, negative = inhibition, most hits filed as inhibitors; 350,000 compounds, 8.8% hits; AID 504332, 2011; note: % is set by controls: 0 for no effect and ±100 for the full control effect; nearly all actives have a fitted effect of over 75% in size
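Methyltransferase reactions run at room temperature for 2 h (20 nM enzyme, 500 nM biotin-H3K9 peptide, 20 uM SAM) after a 15 min compound preincubation; product detected by AlphaScreen beads and anti-H3K9me1 antibody.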
HP1b binding inh = HTS for Inhibitors of HP1-beta Chromodomain Interactions with Methylated Histone Tails | Chromobox protein homolog 1 (Homo sapiens), P83916 | Potency, µM (highest dose often 114 µM), for the others: at the highest dose activity change, negative = inhibition, most hits filed as inhibitors | 390,000 compounds, 0.56% hits | AlphaScreen HP1-beta / biotin-H3K9me3 peptide binding | AID 540317, 2011; note: nearly all actives have a fitted effect of over 70% in size
Target sequence (P83916 whole entry, looked up): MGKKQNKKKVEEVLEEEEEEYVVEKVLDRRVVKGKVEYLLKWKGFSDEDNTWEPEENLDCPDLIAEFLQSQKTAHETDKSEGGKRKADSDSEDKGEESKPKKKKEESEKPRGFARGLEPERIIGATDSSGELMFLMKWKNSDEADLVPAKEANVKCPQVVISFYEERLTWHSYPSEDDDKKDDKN
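HP1-beta protein (50 nM final) preincubated 30 min at room temperature with biotinylated H3(1-18)K9me3 peptide (50 nM) in PBS pH 7.4, 0.01% Tween-20, then compound added for 30 min. AlphaScreen streptavidin donor/nickel chelate acceptor beads (10 ug/mL final), 30 min dark, luminescence read.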
JMJD2A Tudor = qHTS Assay for Inhibitors of JMJD2A-Tudor Domain; Lysine-specific demethylase 4A (Homo sapiens), O75164; AlphaScreen JMJD2A-Tudor / H3K4me3 peptide binding; AID 504339, 2011; Potency, µM (series often up to 114 µM), for inactives: at the top dose activity change, negative = inhibition, usual class: inhibitors; 390,000 compounds, 4.4% hits; note: % is set by controls: 0 for no effect and ±100 for the full control effect; nearly all actives have a fitted effect of over 50% in size
BAZ2B inh = qHTS Assay for Inhibitors of BAZ2B | AlphaScreen BAZ2B-H3K14Ac peptide displacement | Bromodomain adjacent to zinc finger domain protein 2B (Homo sapiens), Q9UIF8 | Potency, µM (titrated, usually from 114 µM), for the others: at the highest dose activity change, negative = inhibition, actives largely listed as inhibitors | 360,000 compounds, 4.4% hits; note: % is set by controls: 0 for no effect and ±100 for the full control effect; nearly all actives have a fitted effect of over 60% in size
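BAZ2B (50 nM) with biotin-H3(5-23)K14Ac peptide (50 nM) in PBS pH 7.4, 0.01% Tween-20, preformed 30 min, then compound 30 min at room temperature; top concentration 110uM. AlphaScreen streptavidin donor/nickel chelate acceptor beads (10 ug/mL final), 20 min dark, signal read.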
TbPYK confirm = qHTS of Trypanosoma Brucei Inhibitors: Confirmatory Assay for Cherry-picked Compounds; shares compounds with PLK1 PBD inh; recombinant TbPYK, Kinase-Glo ATP luminescence; Potency, µM (titrated, usually from 76.9 µM), inactives show at the top dose activity change, negative = inhibition, usual class: inhibitors; 890 compounds, 67% hits; note: % is set by controls: 0 for no effect and ±100 for the full control effect; nearly all actives have a fitted effect of over 70% in size
TbPYK orthogonal = qHTS of Trypanosoma Brucei Inhibitors: Orthogonal Assay for Cherry-picked Compounds. shares compounds with PLK1 PBD inh. recombinant TbPYK, ADP-Glo luminescence, 60 min. Potency, µM (series often up to 76.9 µM), without a hit: at the highest dose activity change, negative = inhibition, most hits filed as inhibitors. 890 compounds, 62% hits; note: % is set by controls: 0 for no effect and ±100 for the full control effect; nearly all actives have a fitted effect of over 75% in size
The depositor's hits bear a star; ? = inconclusive; nt = no result given; [ ] = remark or other dose. Calls come from the whole dose curve; as a rule, active = well fitted curve in the direction sought with a large enough effect; inconclusive = small, poorly fitted or top-dose-only effect, or another doubt; inactive = no such curve, though single readings can be large; an effect the other way counts as inactive or inconclusive. Potency is the fitted concentration of half-maximal effect.

SMILES | Sfp inh | PLK1 PBD inh | G9a inh | HP1b binding inh | JMJD2A Tudor | BAZ2B inh | TbPYK confirm | TbPYK orthogonal
c1ccc(-c2nc(-c3ccco3)cs2)nc1 | 45µM* | ? | ? | -26% | -36% | 6% | -26% | -20%
CC1CCN(C(=S)NC(=O)c2cccs2)CC1 | 5% | -1% | 45µM* | 23% | -10% | -19% | ? | 14µM*
O=C1CSC(=S)N1N=Cc1c(O)ccc2ccccc12 | nt | -10% | nt | ? | 50µM* | nt | ? | 16µM*
CCc1cccc(NC(=O)CSC2=NS(=O)(=O)c3ccccc32)c1 | 14µM* | 11µM* | 8.9µM* | 22% | -19% | -8% | 18µM* | 18µM*
Cn1cnnc1SCC(=O)c1cc2ccccc2oc1=O | -75% | ? | ? | -18% | 89µM* | ? | 16µM* | 16µM*
O=C(CCNS(=O)(=O)c1ccccc1)N1CCC(Cc2ccccc2)CC1 | 4% | 2% | 24% | 41% | -3% | -4% | nt | nt
CCN(CC)S(=O)(=O)c1ccc(C(=O)NCc2ccc3[nH]c4c(c3c2)CCCC4)cc1 | 5% | -4% | ? | -3% | -28% | ? | nt | nt
COc1ccc([C@H]2C[C@H](n3cc(COC(=O)c4ccccc4)nn3)[C@@H](O)CN2CC2CCCCC2)cc1 | nt | 3% | nt | nt | nt | nt | nt | nt
Cc1nc(NC(=O)c2ccco2)sc1C(=O)O | 11% | -5% | 12%[59 µM] | 12% | -17% | 5% | 20µM* | -10%
CC1C=CCC2C(=O)N(c3cccc(C(=O)NCc4ccccc4)c3)C(=O)C12 (stereo unspecified) | -27% | -8% | 28µM* | 20% | -28% | -24% | ? | ?
COc1cccc(/C=N/N2C(=O)CSC2=S)c1O | ? | ? | 8.9µM* | ? | 10µM* | 3.2µM* | ? | ?
N#Cc1c(NC(NC(=O)c2ccco2)C(=O)c2ccccc2)sc2c1CCCC2 (stereo unspecified) | 20µM* | -20% | 5µM* | -26% | 50µM* | -37% | ? | 3.5µM*
O=C1S/C(=C\c2ccc(N3CCOCC3)o2)C(=O)N1Cc1c(F)cccc1Cl | 2.8µM* | 55% | ? | 22% | ? | -36% | 18µM* | 14µM*
Cc1ccc(S(=O)(=O)NN=CC=CC=NNS(=O)(=O)c2ccc(C)cc2)cc1 | nt | ? | nt | nt | nt | nt | 32µM* | 35µM*
Cc1ccccc1C(=O)OCc1cc(=O)n2c(C)csc2n1 | nt | nt | 15%[59 µM] | 8% | -5% | 1% | nt | nt
c1ccc(CNc2nc3c(-c4ccccc4)nnn3c3ccccc23)cc1 | nt | nt | ? | 30% | -7% | 5% | nt | nt
COC(=O)c1c(NC(C)=O)sc2c1CCN(Cc1ccccc1)C2 | -7% | -6% | nt | 30% | -20% | -5% | nt | nt
O=[N+]([O-])c1ccc2c(c1)-c1ccccc1C2O (stereo unspecified) | nt | 8.4µM* | nt | nt | nt | nt | ? | 35µM*
CC(=O)c1cn(C2OC(CO)C3OC(C)(C)OC32)c(=O)n(C)c1=O (stereo unspecified) | nt | -10% | nt | 0% | -12% | nt | nt | nt
CC(=O)Oc1ccc(N2C(=O)C3C4C=CC(CO)(O4)C3C2=O)cc1 (stereo unspecified) | 16µM* | 27µM* | 1µM* | ? | 45µM* | 14% | -48% | ?
O=C(Cc1ccc(Cl)c(Cl)c1)NNC(=S)NCC1CCCO1 (stereo unspecified) | 11% | -29% | 22%[0.501 µM] | 52% | -18% | 0% | nt | nt
O=C(O)C(Cc1ccccc1)N1C(=O)C=CC1=O (stereo unspecified) | nt | 6.7µM* | nt | nt | nt | nt | 18µM* | 32µM*
O=C(CCSc1ccccc1)N1CCCC1 | 17% | -20% | 29% | 33% | 6% | -12% | nt | nt
C[C@H]1CN([C@@H](C)CO)C(=O)CCCn2nncc2CO[C@H]1CN(C)S(=O)(=O)c1cccc(C#N)c1 | nt | -3% | nt | nt | nt | nt | nt | nt
Cc1cc(C(=O)CCl)c(C)n1-c1cccc([N+](=O)[O-])c1 | 5% | ? | ? | -6% | -31% | -31% | nt | nt
SMILES | Sfp inh | PLK1 PBD inh | G9a inh | HP1b binding inh | JMJD2A Tudor | BAZ2B inh | TbPYK confirm | TbPYK orthogonal
N#Cc1c(Cl)cccc1-n1ccnc1 | 8% | -3% | 49%[12.7 µM] | 35% | 3% | 0% | nt | nt
CCN(CC(=O)Nc1c(F)cccc1F)C(=O)c1ccc(S(=O)(=O)N2CCC(C)CC2)cc1 | nt | 2% | -4%[12.7 µM] | 38% | -8% | 2% | nt | nt
CC(=O)Nc1ccc(NC(=O)c2ccc3c(c2)CCN3S(=O)(=O)c2ccc(Cl)cc2)cc1 | nt | nt | -22%[59 µM] | 19% | -14% | 0% | nt | nt
CCN(c1ccccc1)S(=O)(=O)c1ccc(OC)c(NC(=O)Cc2ccc(F)cc2)c1 | nt | 6% | 16%[12.7 µM] | 36% | 8% | 13% | nt | nt
O=C(CCCn1c(=O)c2cccn2c2ccc(F)cc21)NCc1ccc(Cl)cc1 | nt | nt | 9%[59 µM] | 27% | 2% | -3% | nt | nt
O=C(Nc1ccc2c(c1)ncn2-c1ccccc1)c1ccco1 | 32µM* | ? | 11µM* | 8% | -22% | 2% | 14µM* | 4.5µM*
O=C(O)c1cc(N=Nc2c(O)ccc3ccccc23)cc(C(=O)O)c1 | 12% | 9.5µM* | ? | ? | 28µM* | ? | 7.1µM* | 13µM*
CCc1ccc(Nc2nc3ccccc3c3nnc(C)n23)cc1 | nt | nt | -5%[59 µM] | 41% | 7% | -2% | nt | nt
O=C(N/N=C\c1cc(Br)c(Br)o1)c1cncc(Br)c1 | -13% | -14% | 0%[59 µM] | 19% | -13% | -1% | nt | nt
CSc1cnn(Cc2ccccc2)c(=O)c1SCc1ccccc1 | 3.2µM* | ? | 8.9µM* | 60% | 35% | 13% | 14µM* | 22µM*
C[C@H]1CN([C@@H](C)CO)C(=O)CCCn2cc(nn2)CO[C@@H]1CN(C)C(=O)Nc1ccc(N2CCCCC2)cc1 | nt | -5% | nt | nt | nt | nt | nt | nt
CCOC(=O)C1(C)C(C(=O)OC)=C(c2ccc(OC)cc2)c2ccccc2N1C(=O)OC (stereo unspecified) | -14% | ? | ? | 48% | -21% | nt | ? | ?

Assay outcomes (PubChem BioAssay)
